Assay outcomes deposited in PubChem by National Center for Advancing Translational Sciences (NCATS).
A selection: hits, their analogues and other compounds. The true share with any hit is near 7.3%.
SMN2 splice up: qHTS Assay for Enhancers of SMN2 Splice Variant Expression | HEK293 SMN2-luciferase splicing reporter, luminescence, 30-36 h | Potency, µM (highest dose often 46.1 µM), for the others: top-dose activity change, positive = activation, most hits filed as activators | 210,000 compounds, 2.8% hits; also: % of control where 0% means no effect; nearly all actives have a fitted effect of over 55% in size
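qHTS luciferase splicing reporter: luminescence rises when SMN2 exon 7 is included in transfected HEK293 cells. Compound exposure lasted 30-36 h at 37C, with 4.5 mM final sodium butyrate as control, followed by a ONE-Glo read.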
Rab9 prom act: qHTS Assay for Rab9 Promoter Activators. Huh7 Rab9 promoter-luciferase reporter, luminescence, 24 h. Potency, µM (doses to about 9.22 µM), for inactives: at the top dose activation, negative = inhibition, actives largely listed as activators. 320,000 compounds, 2.8% hits. AID 485297, 2010; also: % of control where 0% means no effect; nearly all actives have a fitted effect of over 60% in size
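Huh7 reporter line, Rab9 promoter upstream of luciferase. Compound exposure 24 h at 37 °C in reduced-serum medium with 10% FBS. Read-out: luminescence.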
NPC1 promoter act: qHTS Assay for NPC1 Promoter Activators; Huh7 NPC1 promoter luciferase reporter, 24 h; Potency, µM (highest dose often 9.22 µM), for the others: top-dose activation, hits mostly activators; 320,000 compounds, 2.4% hits; AID 485313, 2010; also: % of control where 0% means no effect; nearly all actives have a fitted effect of over 60% in size
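Huh7 cells stably carrying NPC1 promoter–luciferase, plated in Opti-MEM with 10% FBS for 2 h, were exposed to compound in DMSO for 24 h at 37 °C; luciferase reagent was added for 10 min and luminescence read.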
Luc counter: Counterscreen for Luciferase (Kinase-Glo TM) Inhibition | Luciferin 4-monooxygenase (Photuris pensylvanica), Q27757 | Kinase-Glo luciferase, ATP luminescence, 8 min | Potency, µM (titrated, usually from 38.3 µM), for the others: at the top dose activity change, negative = inhibition, most hits filed as inhibitors | 200,000 compounds, 0.28% hits | AID 1379, 2008; also: % is scaled to controls: 0 for no effect and ±100 for the full control effect; nearly all actives have a fitted effect of over 60% in size
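Luminescence was the read-out, taken after 8-minute incubation at ambient temperature. Luciferase turned over luciferin with 10 uM ATP in imidazole pH 7.2 buffer containing KCl, MgCl2, Tween 20 and BSA.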
FLuc modulator: qHTS profiling assay for firefly luciferase inhibitor/activator using purifed enzyme and Km concentrations of substrates (counterscreen for miR-21 project); purified FLuc, Km substrates, luminescence inhibition; Potency, µM (highest dose often 57.5 µM), for the others: at the highest dose activity change, negative = inhibition, actives largely listed as inhibitors; 360,000 compounds, 6.9% hits; AID 588342, 2011;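 also: plate controls were vehicle for no effect and reference inhibitor for full effect; nearly all actives have a fitted effect of over 55% in size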
Target sequence (P08659 whole entry, looked up): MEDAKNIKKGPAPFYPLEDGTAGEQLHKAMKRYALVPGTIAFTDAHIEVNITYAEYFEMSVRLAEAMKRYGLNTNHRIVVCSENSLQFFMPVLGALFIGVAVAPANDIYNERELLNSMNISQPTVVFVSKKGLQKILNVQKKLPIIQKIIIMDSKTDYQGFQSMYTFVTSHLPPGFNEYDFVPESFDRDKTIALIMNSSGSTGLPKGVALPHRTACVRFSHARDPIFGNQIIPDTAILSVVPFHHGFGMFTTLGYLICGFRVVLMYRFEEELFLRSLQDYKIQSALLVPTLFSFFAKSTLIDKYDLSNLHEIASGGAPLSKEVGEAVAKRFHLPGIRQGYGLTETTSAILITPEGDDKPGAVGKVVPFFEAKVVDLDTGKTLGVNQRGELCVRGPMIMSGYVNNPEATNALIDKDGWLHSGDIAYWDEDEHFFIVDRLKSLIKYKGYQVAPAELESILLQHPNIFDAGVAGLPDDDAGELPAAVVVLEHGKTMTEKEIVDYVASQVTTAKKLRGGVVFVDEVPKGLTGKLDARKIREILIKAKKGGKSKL
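Purified P. pyralis luciferase (10nM final) with 10uM D-luciferin and 10uM ATP (Km levels) in 50mM Tris acetate pH 7.5, 10mM Mg acetate, 0.01% Tween-20, 0.05% BSA; qHTS 6-point titration, ~60 µM downward; luminescence read.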
The depositor's hits bear a star; ? = inconclusive; . = no result given; [ ] = dose if it differs, or a comment. Calls follow the shape of the dose curve; as a rule, active = well fitted curve in the direction sought with a large enough effect; inconclusive = small, poorly fitted or top-dose-only effect, or another doubt; inactive = no such curve, though single readings can be large; an effect the other way counts as inactive or inconclusive. Potency is read from the fitted curve at half-maximal effect.

SMILES	SMN2 splice up	Rab9 prom act	NPC1 promoter act	Luc counter	FLuc modulator
O=C(O)c1ccc2c(=O)n3c(nc2c1)/C(=C/c1ccc(Cl)cc1Cl)CC3	.	-10%	-3%	.	-2%
NC(=O)C1CCN(c2ncnc3c(-c4ccccc4)nsc23)CC1	12%	3.5µM*	3.5µM*	3%	11µM*
O=C(NC(=S)Nc1cccc(CO)c1)c1ccc(-c2ccccc2)cc1	?	1.6µM*	1µM*	-1%	?
COc1ccc(C(CC(=O)NCc2ccc(Cl)cc2)N2Cc3ccccc3C2=O)cc1OC (centres undefined)	.	.	.	.	-1%
CCOC(=O)C1CCN(C(=O)C2CCN(S(=O)(=O)c3c(C)noc3/C=C/c3ccc(C)cc3)CC2)CC1	.	.	.	.	7%
N/C(=N\OC(=O)c1csnn1)c1ccc(C(F)(F)F)cc1	.	?	?	.	19µM*
CCOC(=O)c1ccc(NC(=O)CC2Nc3cc(C)c(C)cc3NC2=O)cc1 (centres undefined)	-12%	.	.	.	-4%
CCOc1ccc(/C=C2\SC(=S)N(CC(=O)N(CCO)C(C)(C)C)C2=O)cc1	-15%	-2%	0%	-4%	12µM*
COc1ccc(/C=N/NC(=O)c2cccc(NC(=O)c3ccccc3Cl)c2)cc1OC	-10%	-3%	4%	0%	?
O=S1(=O)NC2c3ccccc3CC2O1 (centres undefined)	.	0%	1%	.	-9%
CCCc1cc(C(=O)Nc2ccc(F)cc2F)no1	-13%	?	19%	-7%	11µM*
COc1ccc(NC(=S)N2CCC(c3ccc(C)cc3)C2)cc1 (centres undefined)	.	5%	-1%	.	?
Clc1ccccc1OCCn1cnc2ccccc21	-19%	?	27%	-3%	17µM*
Cc1ccc(OCC(=O)OC2=C(C(=O)c3ccccc3)N(C)S(=O)(=O)c3ccccc32)cc1	-15%	.	.	.	3%
COc1ccc(CNC(=O)CS(=O)(=O)c2cccc3nsnc23)cc1	.	.	.	.	-2%
COC(=O)c1ccc(Cl)cc1NC(=O)NCc1c(-n2cccc2)sc2c1CCCC2	.	.	.	.	-6%
O=C(NC(=S)NC1CCCCCC1)c1cncc(Br)c1	16µM*	20%	?	2%	?
Cc1cc2nc(-c3cccc(NC(=O)COc4ccc(Cl)c(C)c4)c3)oc2cc1C	.	.	.	.	1.9µM*
COc1ccc(-n2c(=O)c3ccccc3n(Cc3ccccc3C)c2=O)c(OC)c1	-1%	.	.	.	-6%
CC(C)CNC(=O)C(=O)N/N=C/c1cccs1	3%	?	?	-4%	?
CCN(CCS(=O)(=O)c1ccc(Cl)cc1)C(=O)Nc1ccccc1	.	-4%	-3%	.	1%
CN1CCN(c2ccc(NC(=O)c3cccc(OCc4ccccc4)c3)cc2)CC1	-14%	20%	19%	-1%	7.6µM*
C=CCn1cccc(C(=O)Nc2ccc(N(C)C)cc2)c1=O	.	4µM*	3.5µM*	.	8.5µM*
CCOc1ccc(NC(=S)N2CCC(c3ccc(C)cc3)C2)cc1 (centres undefined)	.	-2%	2%	.	-2%
O[C@H]1[C@H]2c3cc4c(cc3CN3CCC(=C[C@@H]1O)[C@H]23)OCO4	-55%	.	.	.	.
SMILES	SMN2 splice up	Rab9 prom act	NPC1 promoter act	Luc counter	FLuc modulator
Cc1ccc(S(=O)(=O)/N=C(/NC(=S)Nc2ccccc2)c2ccccc2)cc1	?	2.8µM*	3.5µM*	1%	4.8µM*
O=C(Cc1cccs1)Nc1nnc(SCc2ccc(C(F)(F)F)cc2)s1	-16%	1%	-3%	4%	-2%
COc1ccc(C(=O)COc2ccc3ccc(=O)oc3c2)cc1	.	10%	5%	.	?
Cc1nc(SCc2ccccc2)nc2c1CCC2	11µM*	?	?	0%	17µM*
CC(C)c1ccc(NC(=S)NN2CCOCC2)cc1	22µM*	?	?	-1%	?
COc1ccc(NC(=O)CN2CCCN(S(=O)(=O)c3ccc(Br)cc3)CC2)c(OC)c1	-28%	.	.	.	-8%
O=C(O)c1ccc(N=Nc2c(O)[nH]c3ccccc23)cc1	.	?	0.1µM*	.	0.43µM*
CCn1cc([N+](=O)[O-])c(C(=O)Nc2ccc3c(c2)OCCO3)n1	?	?	?	-14%	19µM*
COc1ccc(-c2cn3nc(SCC(=O)Nc4ccccc4F)ccc3n2)cc1	.	.	.	.	1.1µM*
Cc1cc(O)c(C=Nc2cccc(Cl)c2)c(=O)o1	-3%	-1%	-2%	3%	-3%
CCc1nc2oc3ccccc3c(=O)c2cc1C(=O)OC	.	3.5µM*	3.2µM*	.	13µM*
O=C(COC(=O)c1c[nH]c2ccccc12)NC1CCCC1	.	-4%	12%	.	?
O=C(N/N=C/c1sc(=O)n(-c2ccccc2)c1Cl)c1ccccc1	7.1µM*	1.8µM*	1.6µM*	-19%	6µM*
O=C(N/N=C/c1cccc(O)c1)c1ccc2c(c1)OCCO2	.	-1%	?	.	1.7µM*
C[C@H]1Cc2c(-c3ccccc3)nc3c(c2CO1)CN(S(=O)(=O)c1ccc2c(c1)OCCN2C)CC3	-4%[9.22 µM]	.	.	-7%[7.66 µM]	.
COC(=O)c1ccccc1NC(=O)/C=C/c1ccco1	15%	28%	10%	-11%	15µM*
COc1ccc(NC(=O)c2cc(-c3ccc(C)o3)nc3ccccc23)cc1OC	-23%	?	19%	6.3µM*	0.95µM*
Cc1c(C(=O)NCC(c2ccc(Cl)cc2)N2CCOCC2)oc2ccccc12 (centres undefined)	.	.	.	.	-14%
COc1cc(OC)c(OC)cc1/C=N/Nc1nc2ccccc2[nH]1	.	9%	1%	.	-14%
CCCCSc1ncc(C(=O)OCC)c(N)n1	5µM*	3.2µM*	?	-2%	3.8µM*
O=C(O)c1ccc(CSc2nc3ccc(NC(=O)c4ccccc4C(=O)O)cc3s2)cc1	19%	-5%	-5%	3%	17µM*
CC(C)c1ccc(/C=C2\CC/C(=C\C=N\N(C)C)C2=O)cc1	13µM*	?	?	-3%	2.4µM*
O=C(NCc1cccc(F)c1)c1ccc(-n2cnc3cccnc32)cc1	.	.	.	.	-6%
CN(C)c1ccc(N=Nc2ccccc2Br)cc1	.	6.3µM*	3.5µM*	.	0.19µM*
Cc1nn2c(-c3ccccc3)ccnc2c1-c1ccccc1	-21%	?	?	0%	5.4µM*
c1ccc(N2OCC3Cn4c(nc5ccccc54)C32)cc1 (centres undefined)	.	5%	8%	.	19µM*
COc1ccc(Cl)cc1NC(=O)c1cc(-c2cc(C)ccc2O)n[nH]1	.	-4%	-2%	.	-14%
O=C(NC1=NCCS1)c1cc(-c2ccc(F)cc2)nc2ccccc12	11%	1%	11%	-4%	5.4µM*
